Data published in PubChem BioAssay (NCATS).
Results filed as inconclusive are left out. The source made the active and inactive calls. Unless noted, calls follow the shape of the dose curve; as a rule, active = well fitted curve in the direction sought with a large enough effect; inconclusive = small, poorly fitted or top-dose-only effect, or another doubt; inactive = no such curve, though single readings can be large; an effect the other way counts as inactive or inconclusive.

What was measured:
[1] = Cell Viability - NIH 3T3 (AID 541); conditions: NIH 3T3 cell viability, qHTS; activity change, negative = cytotoxicity: at 92.2 µM (top of the series);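 also: cells exposed to compound for 40 hours; plate controls were DMSO alone for no effect and tamoxifen positive control for full effect; nearly all actives have a fitted effect of over 25% in size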
Method in brief: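 Intracellular ATP (CellTiter-Glo luminescence, 20 min at room temperature) measured after 40 hr compound exposure at 37 °C of 1000 NIH 3T3 mouse fibroblasts/well in complete medium; AC50 derived by Hill-equation modelling of qHTS concentration-response curves.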

[2] = Cell Viability - H-4-II-E (AID 543);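 also: cells exposed to compound for 40 hours; % is scaled to controls: 0 for no effect and ±100 for the full control effect; nearly all actives have a fitted effect of over 35% in size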
Method in brief: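 CellTiter-Glo luminescence (intracellular ATP) measured after 40 h compound exposure at 37 °C in H-4-II-E rat hepatoma cells seeded at 1500/well. Values are AC50s fitted with the standard Hill equation.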

[3] = Cellular Toxicity (caspase-3) Jurkat (AID 655); conditions: Jurkat caspase-3 activation, luminescence; caspase-3 activation: at 92.2 µM (top of the series), DMSO = 0%, tamoxifen = 100%;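 also: cells exposed to compound for 16 h at 37 °C before reading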
Method in brief: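 Jurkat cells (5000/well) in complete medium were treated with compounds for 16 hr at 37 °C, then Caspase-Glo 3/7 luminescence was read after 20 min at room temperature. Data normalized to DMSO (basal) and 100 uM tamoxifen (100%); AC50 from Hill fit.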

[4] = Cellular Toxicity (caspase-3) BJ (AID 658);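 also: cells exposed to compound for 16 hours; 0% = DMSO basal and 100% = 10 µM staurosporine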
Method in brief: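 Plated BJ cells (1000/well) rested 5 hr, received compound for 16 hr at 37 °C, then Caspase-Glo 3/7 reagent for 1 hr at room temperature before luminescence reading.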

[5] = MultiTox-Fluor Cytotoxicity Assay - LYMP1-003 - Dead Cells (AID 961); also: nearly all actives have a fitted effect of over 70% in size
Method in brief: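 Dead-cell protease release, detected as bis-AAF-R110 fluorescence at 485/520 nm, was measured in LYMP1-003 cells after 16 h compound treatment at 37 C. AC50 values came from Hill-modeled qHTS curves normalized to DMSO (0%) and 15 uM tetraoctylammonium bromide (100%).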

[6] = Cell Viability - LYMP1-003 - Assay at 40 hr (AID 964); also: % is scaled to controls: 0 for no effect and ±100 for the full control effect; nearly all actives have a fitted effect of over 60% in size
Method in brief: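 Viability is taken as cellular ATP, read by CellTiter-Glo luminescence after 40 h of compound exposure at 37 C. Cells: human lymphoblastoid line LYMP1-003 at 2500/well; AC50 values derived by Hill-equation fitting of concentration-response data.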

[7] = Cell Viability - LYMP2-021 (AID 974); also: % is scaled to controls: 0 for no effect and ±100 for the full control effect; nearly all actives have a fitted effect of over 55% in size
Method in brief: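 AC50 values come from Hill-equation fits to CellTiter-Glo luminescence (ATP content), read after 24 hour compound exposure at 37 C of 2500 LYMP2-021 lymphoblastoid cells/well; tetraoctylammonium bromide as positive control.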

[8] = Cell Viability - LYMP2-023 (AID 975);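 also: cellular ATP measured by luciferase luminescence as viability proxy; plate controls were DMSO only for no effect and 92 µM tetraoctylammonium bromide control for full effect; nearly all actives have a fitted effect of over 55% in size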
Method in brief: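 Intracellular ATP, read by CellTiter-Glo luminescence, reports viability after 24 hr compound exposure at 37 C. 2500 lymphoblastoid cells/well (LYMP2-023) seeded 5 hr beforehand; Hill fits give AC50; positive control tetraoctylammonium bromide.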

[9] = Cell Viability - LYMP2-006 (AID 978); also: % is scaled to controls: 0 for no effect and ±100 for the full control effect; nearly all actives have a fitted effect of over 60% in size
Method in brief: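 Human lymphoblastoid cells, 2500 per well, were preincubated 5 hr at 37 C, then exposed to compounds for 24 hr at 37 C in complete medium. Viability was read as intracellular ATP by CellTiter-Glo luminescence; AC50 from Hill-equation fits of qHTS concentration-response data.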

[10] = Cell Viability - LYMP2-010 (AID 981); also: % is scaled to controls: 0 for no effect and ±100 for the full control effect; nearly all actives have a fitted effect of over 55% in size
Method in brief: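 CellTiter-Glo ATP luminescence measured cytotoxicity after 24 h compound exposure at 37 C. LYMP2-010 cells were seeded at 2500/well, with tetraoctylammonium bromide as control; concentration-response curves gave AC50 values by the Hill equation.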

[11] = Cell Viability - LYMP2-018 (AID 985);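 also: plate controls were DMSO only for no effect and tetraoctylammonium bromide at 92 µM for full effect; nearly all actives have a fitted effect of over 50% in size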
Method in brief: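 Viability read as CellTiter-Glo luminescence (cellular ATP) after 24 hr compound exposure at 37 C of 2500 LYMP2-018 lymphoblastoid cells/well, pre-plated 5 hr. Hill-equation modelling gave AC50.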

[12] = Cell Viability - LYMP2-020 (AID 986);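 also: plate controls were DMSO only for no effect and tetraoctylammonium bromide at 92 µM for full effect; nearly all actives have a fitted effect of over 55% in size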
Method in brief: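 Cytotoxicity in qHTS format: luminescent ATP readout from CellTiter-Glo after 24 h compound exposure at 37 C in complete medium. LYMP2-020 lymphoblastoid cells were seeded at 2500/well; concentration-response data fitted to the Hill equation for AC50.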

[13] = Cell Viability - LYMP2-022 (AID 987)
Method in brief: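 Cytotoxicity read as decreased cellular ATP (CellTiter-Glo luminescence, 30 min room temperature) after 24 hours compound exposure of 2500 lymphoblastoid LYMP2-022 cells/well at 37 C. Concentration-response data fitted with standard Hill equation for AC50.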

[14] = molecular target: Thyroid hormone receptor beta (Homo sapiens) (UniProt P10828); assay: qHTS assay for small molecule agonists of thyroid hormone receptor beta signaling (AID 588545; calls by dose curve;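 also: 0% = DMSO only and 100% = 10 nM T3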)
Method in brief: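 Stimulation of a TR-driven beta-lactamase reporter was quantified in GripTite HEK 293 cells. Compound series ran for 18 hrs; curves were normalized to T3 and DMSO controls and fitted to yield EC50.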

[15] = molecular target: Voltage-gated inwardly rectifying potassium channel KCNH2 (Homo sapiens) (UniProt Q12809); assay: qHTS Assay for Small Molecule Inhibitors of the Human hERG Channel Activity (AID 588834);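 also: top concentration of the series differs between compounds; % is scaled to controls: 0 for no effect and ±100 for the full control effect; lower thallium flux fluorescence means stronger hERG block; nearly all actives have a fitted effect of over 50% in size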
Method in brief: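 In hERG-transduced U2OS cells, dye-loaded for 1 hr at room temperature in dark, test compounds incubated 10 min at 37 °C before thallium stimulation. AC50 values derived by Hill modelling of concentration-response.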

[16] = qHTS assay for small molecule activators of the nuclear factor-kappa B (NF-kB) signaling pathway (AID 651749; active = well fitted activation curve with a large enough effect in the signal ratio; the % refers to the signal ratio; also: % of control where 0% means no effect); conditions: NF-kB-bla ME-180 cells, beta-lactamase FRET ratio, 16 h; hits give high values
Method in brief: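 Human ME-180 cervical cells with an NF-kB-bla construct; compounds added via 23 nL pin transfer, DMSO as vehicle; incubation 16 hr. Reporter activity measured by FRET disruption.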

[17] = molecular target: Nuclear receptor ROR-gamma (Homo sapiens) (UniProt P51449); assay: qHTS assay for small molecule antagonists of the retinoid-related orphan receptor gamma (ROR-gamma) signaling pathway (AID 651802);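 also: CHO cells with doxycycline-induced ROR-gamma expression; luciferase reporter luminescence driven by ROR response element; % is scaled to controls: 0 for no effect and ±100 for the full control effect; nearly all actives have a fitted effect of over 60% in size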
Method in brief: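 Luminescence (One-Glo, 30 min RT) measured 16 h after compound addition and doxycycline induction at 37C. Reporter: RORE-luciferase under TET-inducible ROR-gamma in CHO cells.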

[18] = qHTS assay for small molecule agonists of the antioxidant response element (ARE) signaling pathway measured by Nrf2-dependant transcriptional activity (AID 720636; active = well fitted curve in the direction sought with a large enough effect in the repeat runs; an effect the other way counts as inactive or inconclusive;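 also: HepG2 cells with an ARE-driven luciferase reporter; % of control where 0% means no effect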)
Method in brief: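 Attachment 6 hr at 37 C, then compound versus DMSO vehicle for 16 hr in ARE-luc HepG2 cells (1% dialyzed FBS); luminescence recorded 30 min after ONE-Glo addition at room temperature.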

[19] = qHTS assay for small molecule activators of the human pregnane X receptor (PXR) signaling pathway (AID 720659; call rule not given here; also: 0% is about no effect)
[20] = molecular target: Thyroid hormone receptor beta (Homo sapiens) (UniProt P10828); assay: qHTS assay for small molecule antagonists of thyroid hormone receptor beta signaling (AID 588547; active = well fitted inhibition curve with a large enough effect in the signal ratio, with a control signal flat, not every such curve was filed as active; the % refers to the signal ratio;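 also: cells stimulated with 0.4 nM T3 agonist during compound exposure; % is scaled to controls: 0 for no effect and ±100 for the full control effect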); conditions: TR-UAS-bla HEK293, beta-lactamase ratio, antagonist mode, 18 h
Method in brief: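 TR-UAS-bla GripTite HEK293 cells in 2% charcoal/dextran FBS medium were preincubated 4 h at 37 C, given compound (0.59 nM to 92 uM) plus 0.4 nM T3 (final) for 18 h, then CCF4 for 2 h at RT; Hill fit gave IC50.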

Nuclear receptor ROR-gamma (Homo sapiens), sequence (P51449 whole entry, looked up): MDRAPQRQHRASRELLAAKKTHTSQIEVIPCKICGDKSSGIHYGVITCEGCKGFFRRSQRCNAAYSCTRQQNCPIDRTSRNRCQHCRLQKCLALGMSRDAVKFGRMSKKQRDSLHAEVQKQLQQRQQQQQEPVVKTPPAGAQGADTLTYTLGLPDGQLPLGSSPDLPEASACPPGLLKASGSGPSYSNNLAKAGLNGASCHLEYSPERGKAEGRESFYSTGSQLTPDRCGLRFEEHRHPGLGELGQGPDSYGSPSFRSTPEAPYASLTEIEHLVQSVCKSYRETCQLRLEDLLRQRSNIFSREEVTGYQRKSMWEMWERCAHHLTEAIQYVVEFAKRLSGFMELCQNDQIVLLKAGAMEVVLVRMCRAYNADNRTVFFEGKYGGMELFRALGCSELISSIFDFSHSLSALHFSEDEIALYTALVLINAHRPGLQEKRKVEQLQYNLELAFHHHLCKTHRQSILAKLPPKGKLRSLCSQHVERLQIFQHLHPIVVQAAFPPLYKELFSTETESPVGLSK
Voltage-gated inwardly rectifying potassium channel KCNH2 (Homo sapiens), sequence (Q12809 whole entry, looked up): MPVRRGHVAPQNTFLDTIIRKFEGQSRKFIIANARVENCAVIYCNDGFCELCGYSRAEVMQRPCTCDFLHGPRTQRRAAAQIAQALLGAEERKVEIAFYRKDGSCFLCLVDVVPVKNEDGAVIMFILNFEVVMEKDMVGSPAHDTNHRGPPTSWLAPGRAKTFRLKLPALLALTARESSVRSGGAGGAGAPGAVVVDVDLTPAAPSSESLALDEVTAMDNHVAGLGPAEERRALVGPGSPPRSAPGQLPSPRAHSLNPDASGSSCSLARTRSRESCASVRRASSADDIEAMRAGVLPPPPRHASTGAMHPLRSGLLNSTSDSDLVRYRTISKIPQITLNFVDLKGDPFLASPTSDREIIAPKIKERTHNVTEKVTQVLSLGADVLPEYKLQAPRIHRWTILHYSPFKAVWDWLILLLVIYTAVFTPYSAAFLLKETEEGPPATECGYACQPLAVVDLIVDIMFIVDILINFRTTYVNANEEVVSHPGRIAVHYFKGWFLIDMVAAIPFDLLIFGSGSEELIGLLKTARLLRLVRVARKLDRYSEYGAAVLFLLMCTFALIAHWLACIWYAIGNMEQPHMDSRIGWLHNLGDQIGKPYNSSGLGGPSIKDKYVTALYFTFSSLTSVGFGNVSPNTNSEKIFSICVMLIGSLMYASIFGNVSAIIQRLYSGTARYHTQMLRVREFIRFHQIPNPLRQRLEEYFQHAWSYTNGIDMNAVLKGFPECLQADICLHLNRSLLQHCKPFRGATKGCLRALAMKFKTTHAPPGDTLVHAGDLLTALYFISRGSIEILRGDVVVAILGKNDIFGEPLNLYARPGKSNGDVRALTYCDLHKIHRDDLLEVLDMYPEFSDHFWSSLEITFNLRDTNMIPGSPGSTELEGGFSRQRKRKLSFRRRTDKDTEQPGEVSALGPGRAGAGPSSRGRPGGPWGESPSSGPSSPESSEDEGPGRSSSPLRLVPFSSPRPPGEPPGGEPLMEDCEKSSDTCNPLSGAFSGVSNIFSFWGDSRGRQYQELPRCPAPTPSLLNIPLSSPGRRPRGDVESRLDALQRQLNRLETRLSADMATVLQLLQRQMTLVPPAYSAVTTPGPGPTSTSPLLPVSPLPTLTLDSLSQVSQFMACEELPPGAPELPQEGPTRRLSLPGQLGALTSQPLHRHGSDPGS
Thyroid hormone receptor beta (Homo sapiens), sequence (P10828 whole entry, looked up): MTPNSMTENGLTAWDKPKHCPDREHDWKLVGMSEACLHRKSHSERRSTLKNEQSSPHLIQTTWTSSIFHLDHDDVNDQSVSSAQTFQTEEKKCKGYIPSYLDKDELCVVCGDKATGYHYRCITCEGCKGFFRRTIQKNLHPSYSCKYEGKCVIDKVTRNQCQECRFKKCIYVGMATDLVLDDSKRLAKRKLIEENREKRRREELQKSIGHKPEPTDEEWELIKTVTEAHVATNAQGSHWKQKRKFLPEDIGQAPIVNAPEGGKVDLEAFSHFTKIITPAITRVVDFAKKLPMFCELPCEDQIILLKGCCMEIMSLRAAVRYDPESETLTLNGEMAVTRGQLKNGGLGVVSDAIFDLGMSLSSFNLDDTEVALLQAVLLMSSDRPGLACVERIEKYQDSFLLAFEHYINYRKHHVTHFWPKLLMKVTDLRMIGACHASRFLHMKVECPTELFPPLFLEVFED

Nc1cc(Cl)cc(Cl)c1
inactive: Potency [1] | Potency [2] | caspase-3 activation [3] -0.381% | outcome [4] | Potency [5] | Potency [6] | Potency [7] | Potency [8] | Potency [9] | Potency [10] | Potency [11] | Potency [12] | Potency [13] | Potency [14] | Potency [15] | activation [16] 0.8% | Potency [17] | Potency [18] | outcome [19]

Oc1ccc(Cl)c(Cl)c1Cl
inactive: Potency [2] | caspase-3 activation [3] 0.688% | outcome [4] | Potency [5] | Potency [6] | Potency [7] | Potency [8] | Potency [9] | Potency [10] | Potency [12] | Potency [13] | Potency [14] | activity change % (negative = inhibition) [20] 14.5% | Potency [15] | activation [16] -0.348% | Potency [18] | outcome [19]

[O-][Cl+2]([O-])O
inactive: Potency [1] | outcome [4] | Potency [5] | Potency [6] | Potency [7] | Potency [8] | Potency [9] | Potency [10] | Potency [11] | Potency [13] | Potency [15] | activation [16] -0.919% | Potency [18] | outcome [19]

C=CC(=O)OC
inactive: Potency [1] | Potency [2] | caspase-3 activation [3] 0.227% | outcome [4] | Potency [6] | Potency [8] | Potency [9] | Potency [10] | Potency [11] | Potency [12] | Potency [13] | Potency [14] | activity change % (negative = inhibition) [20] -6.86% | activation [16] -0.11% | Potency [17] | Potency [18] | outcome [19]

CC(C)OS(C)(=O)=O
inactive: Potency [1] | Potency [2] | caspase-3 activation [3] 1.6% | outcome [4] | Potency [5] | Potency [6] | Potency [7] | Potency [8] | Potency [9] | Potency [10] | Potency [11] | Potency [13] | activity change % (negative = inhibition) [20] 8.49% | Potency [15] | outcome [19]

CCOC(=O)CBr
inactive: Potency [1] | Potency [2] | caspase-3 activation [3] 1.06% | outcome [4] | Potency [6] | Potency [8] | Potency [10] | Potency [11] | Potency [14] | activity change % (negative = inhibition) [20] -6.62% | activation [16] -0.133% | Potency [17] | Potency [18] | outcome [19]

Oc1cc(Cl)cc(Cl)c1
inactive: Potency [1] | Potency [2] | caspase-3 activation [3] -0.202% | outcome [4] | Potency [5] | Potency [6] | Potency [7] | Potency [8] | Potency [10] | Potency [12] | Potency [13] | Potency [14] | Potency [15] | activation [16] 0.715% | Potency [17] | Potency [18] | outcome [19]

N#CC(O)c1ccccc1 (configuration not stated)
inactive: Potency [1] | Potency [2] | caspase-3 activation [3] 2.09% | Potency [5] | Potency [6] | Potency [8] | Potency [9] | Potency [12] | Potency [13] | Potency [14] | activity change % (negative = inhibition) [20] 8.13% | Potency [15] | activation [16] 0.595% | Potency [17] | outcome [19]

Cc1cc(C)cc(OP(=O)(Oc2cc(C)cc(C)c2)Oc2cc(C)cc(C)c2)c1
inactive: caspase-3 activation [3] 0.111% | outcome [4] | Potency [6] | Potency [7] | Potency [8] | Potency [9] | Potency [10] | Potency [11] | Potency [12] | Potency [13] | Potency [14] | activity change % (negative = inhibition) [20] 2.87%

C=CCOCC1CO1 (configuration not stated)
inactive: Potency [1] | Potency [2] | caspase-3 activation [3] -0.0286% | outcome [4] | Potency [5] | Potency [7] | Potency [8] | Potency [9] | Potency [10] | Potency [11] | Potency [12] | Potency [13] | Potency [14] | Potency [15] | Potency [17] | Potency [18] | outcome [19]
